Screening results from PubChem BioAssay.
In the library only some 2% were active in any assay of this set; here they are far more common.
Calb FLC = C. albicans growth modulation with fluconazole; C. albicans CaCi-2 (fluconazole-resistant clinical isolate) + fluconazole, Alamar Blue growth, 48 h; growth inhibition, % (test concentration not listed); 300,000 compounds, 0.57% hits;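 active means growth inhibition above about 58% in most replicates, limit read from the data, passing the limit was not always enough; inconclusive means exactly half the replicates above a set limit; inactive means most replicates below a set limit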;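 further: all wells also contain fluconazole at 8 µg/ml as a sub-toxic cotreatment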
697 NFkB inh = inhibitors of the PMA/ionomycin-induced NF-kB reporter in 697 B cells. inhibition, % at 4 µM. 330,000 compounds, 0.33% hits. AID 435022. 697 B-cell NF-kB luciferase reporter, 16 h; in the data active means inhibition above about 35%
Jurkat NFkB inh = lowers PMA/ionomycin-induced NF-kB signal in Jurkat cells | PMA/ionomycin-induced NF-kB luciferase reporter, luminescence | inhibition, % at 4 µM | 330,000 compounds, 0.53% hits | AID 435003; in the data active means inhibition above about 50%
Beta apoptosis = blocks beta cell apoptosis; INS-1E cytokine-induced death, ATP luminescence, 48 h; percent of positive-control rescue, neutral wells zero; protection from apoptosis, % (no concentration beside the values); 300,000 compounds, 0.8% hits;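 active means Every replicate reaches about 75%, or at least half do and their mean reaches it too, limit read from the data; inconclusive means At least half of replicates reach the limit but their mean does not; inactive means Under half of replicates reach the limit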;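 further: higher means more ATP so stronger rescue from cytokine killing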
Shn3 inh set2 = inhibitors of Schnurri-3 3'UTR reporter in osteoblasts. AID 588674. Clone20 osteoblast Shn3 3'UTR firefly luciferase, 24 h. inhibition, % at 12.5 µM. 360,000 compounds, 0.52% hits;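 active means mean inhibition of at least 75% with every replicate also reaching 75%; inconclusive means mean inhibition at least 75% but some replicate below; inactive means mean inhibition below 75%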
Each line names hits and unclear results; the compound was inactive in the other large screens.

Nc1nc(N)nc(-c2cc(O)ccc2O)n1	none (no result: Calb FLC)
O=C1C(Br)=C(c2ccccc2)C(c2ccccc2)=C1c1ccccc1	Shn3 inh set2 97.9 (no result: Calb FLC, 697 NFkB inh, Jurkat NFkB inh, Beta apoptosis)
COc1ccc2[nH]cc(CCNC(=O)Nc3ccccc3C)c2c1	none
CCCC(=O)NC(c1ccco1)c1cc(Cl)c2cccnc2c1O (configuration not stated)	Beta apoptosis 82
CC(=O)Nc1cc(-c2nn(C)c(=O)c3ccccc23)ccc1N1CCCCC1	none
O=C(Nc1ccc(N2CCN(C(=O)c3ccc(Cl)cc3)CC2)cc1)c1ccc([N+](=O)[O-])o1	Shn3 inh set2 98 (no result: 697 NFkB inh, Jurkat NFkB inh, Beta apoptosis)
Oc1c(I)cc(I)c2cccnc12	Shn3 inh set2 94 (no result: Calb FLC, Beta apoptosis)
COC(=O)c1c(C)[nH]c(C(=O)COC(=O)CCc2ccc(OC)c(OC)c2)c1C	none (no result: Calb FLC, 697 NFkB inh, Jurkat NFkB inh, Beta apoptosis)
O=C(CN1CCCc2ccccc21)N/N=C/c1c(O)ccc2ccccc12	Calb FLC 84.7
O=[N+]([O-])c1ccc(NCc2ccccc2N2CCC(CO)CC2)nc1	none
Cc1ccc(S(=O)(=O)NC(CC(C)C)C(=O)N2CCN(C/C=C/c3ccccc3)CC2)cc1 (configuration not stated)	none (no result: Calb FLC)
O=C(COC(=O)CCOc1ccccc1)Nc1ncc(Cl)cc1Cl	none
S=C(N/N=C/c1ccco1)NC1CC2CCC1C2 (configuration not stated)	none
COc1cccc(C(=O)Nc2ccc(F)cc2F)c1	none
C[C@H]1CN([C@@H](C)CO)C(=O)CCCn2cc(nn2)CO[C@@H]1CN(C)C(=O)Nc1ccc2c(c1)OCO2	none (no result: Calb FLC, 697 NFkB inh, Jurkat NFkB inh, Beta apoptosis)
CCCCCCCOC(=O)C[N+](C)(C)CCOC1CC2CCC1(C)C2(C)C (configuration not stated)	Calb FLC 107, Shn3 inh set2 85 (no result: 697 NFkB inh, Jurkat NFkB inh, Beta apoptosis)
CCC(C)OC(=O)C[N+](C)(C)CCOC1CC2CCC1(C)C2(C)C (configuration not stated)	Calb FLC 87
COc1ccc(/C(C)=N\NC(=O)c2ccc3c(c2)OCO3)cc1OC	none (no result: Shn3 inh set2)
COCCNC(=O)c1c(N)n(-c2ccccc2)c2nc3ccccc3nc12	none
COc1cccc(/C=N/NC(=O)c2ccoc2C)c1O	Beta apoptosis 86
Cc1onc(-c2ccccc2)c1C(=O)N/N=C(\N)COc1ccc(Cl)cc1	Calb FLC 86
C=C(C(=O)c1ccccc1)C(CC(=O)c1ccccc1)c1ccccc1 (configuration not stated)	Shn3 inh set2 88.7
Cc1ccc(/C=N/NC(=O)CSc2nc3ccccc3c(=O)n2-c2ccccc2)s1	none
Cc1cccc(N(CC(=O)N2CCCC2)S(C)(=O)=O)c1	none
Cc1cc[n+](CC(=O)c2ccc3c(c2)OCCO3)cc1	none
c1ccc2c(c1)Nc1cc3ccccc3cc1S2	none
O=S(=O)(Nc1ccc(-c2csc(-c3ccccc3)n2)cc1)c1ccc(F)cc1	none
CCS(=O)(=O)N1CCC(C(=O)Oc2ccc(C)c(C)c2)CC1	none
CC(=O)N1CCc2cc(S(=O)(=O)NCCC(=O)NCCc3ccc(Cl)cc3)ccc21	none
O=C(Nc1ccc(N2CCOCC2)cc1)c1csc([C@@H]2C[C@H](O)[C@@H](CO)O2)n1	none (no result: Calb FLC, 697 NFkB inh, Jurkat NFkB inh, Beta apoptosis)
Cc1cc(Cl)c2oc(C(=O)N(C)Cc3nccn3C)c(C)c2c1	none (no result: Beta apoptosis)
O=C(CCCCC(=O)Nc1ccc(F)cc1F)Nc1ccc(F)cc1F	Beta apoptosis 133.3
COc1ccc(C(=O)C2CCCN(S(=O)(=O)c3ccc(C(C)=O)cc3)C2)c(C)c1 (configuration not stated)	none
O=C(NCc1ccccc1F)c1ccc(S(=O)(=O)N2CCCC2)cc1	none (no result: Calb FLC, 697 NFkB inh, Jurkat NFkB inh, Beta apoptosis)
CC(=O)c1ccc(NC(=O)C(C)OC(=O)/C=C/c2ccco2)cc1 (configuration not stated)	Shn3 inh set2 88.3 (no result: Calb FLC)
Cc1cccc(CS(=O)(=O)c2ncc(Cl)c(C(=O)Nc3c(C)cccc3C)n2)c1	none (no result: Beta apoptosis)
COc1ccc2c(c1)c1ccc3c(c1n2C)C(=O)C=CC3=O	Shn3 inh set2 96.2 (no result: Calb FLC, Beta apoptosis)
COc1cccc(/C=N/NC(=O)c2cc3cc([N+](=O)[O-])ccc3s2)c1O	Beta apoptosis 82, Shn3 inh set2 91 (no result: 697 NFkB inh, Jurkat NFkB inh)
O=C(c1ccc(Cl)cc1)N1CCN(c2ccnc3cc(Cl)ccc23)CC1	Calb FLC 99 (no result: 697 NFkB inh, Jurkat NFkB inh, Beta apoptosis)
O=C(CSc1nc2ccccc2s1)CSc1nc2ccccc2s1	none (no result: Beta apoptosis)
COc1ccc(Cc2nnc(N/N=C/c3ccc(O)cc3)[nH]c2=O)cc1OC	Beta apoptosis 99, Shn3 inh set2 88
COc1ccc(S(=O)(=O)N(C(=O)c2ccco2)c2cc3sc(=O)oc3c3ccccc23)cc1	Beta apoptosis 98.2
CNc1snc(C)c1C(=O)OCC(=O)c1ccc(OC)c(F)c1	none (no result: Calb FLC)
Clc1ccc(CSc2ccc(-c3ccccn3)nn2)cc1	Beta apoptosis 84.1
COc1cccc(/C=N/NC(=O)c2cc(-c3cccn3C)n[nH]2)c1O	Calb FLC 103
N/C(=N\OC(=O)c1ccc(Cl)cc1)c1cccnc1	none
c1ccc2c(-c3[nH]ncc3CNCCCn3ncc4ccccc43)cccc2c1	Shn3 inh set2 90
COc1cccc(/C=N/NC(=O)CNC(=O)C(c2ccccc2)c2ccccc2)c1O	none
COc1ccc(CC(=O)Nc2cccc(S(=O)(=O)N3CCCCCC3)c2)cc1OC	Beta apoptosis 86.7, Shn3 inh set2 89.8 (no result: 697 NFkB inh, Jurkat NFkB inh)
CCN=c1scc(C)n1/N=C/c1ccc(O)c(O)c1O	Calb FLC 88
CS(=O)(=O)c1ncc(Cl)c(C(=O)Nc2ccc(OC(F)F)cc2)n1	Beta apoptosis inconclusive, Shn3 inh set2 93
COc1ccc(/C=C/c2ccc3ccccc3[n+]2C)cc1OC	Shn3 inh set2 92.1
CC(=O)Nc1ccc(S(=O)(=O)N(C)c2ccccc2)cc1	none
COc1cc(CN2C(=O)C(Cc3ccccc3)ON=C2c2ncccc2C)cc(OC)c1 (configuration not stated)	none (no result: Calb FLC, 697 NFkB inh, Jurkat NFkB inh, Beta apoptosis)
COc1ccccc1NC(=O)c1cnc(SCC(=O)NCC2CCCO2)n(C)c1=O (configuration not stated)	none (no result: Beta apoptosis)
COc1ccccc1CNc1nc(NCc2ccc(C(C)C)cc2)c2sccc2n1	Shn3 inh set2 87.5 (no result: Calb FLC, 697 NFkB inh, Jurkat NFkB inh, Beta apoptosis)
CCOC(=O)c1nc(S(C)(=O)=O)ncc1Cl	Shn3 inh set2 96.1 (no result: Beta apoptosis)
Cc1ccccc1/C=C1\SC(=S)N(/N=C/c2cc([N+](=O)[O-])ccc2O)C1=O	Calb FLC 84.8
COc1ccccc1C(=O)NNC(=S)NC(=O)c1cc(OC)c(OC)c(OC)c1	Calb FLC 105
Cc1cc(C)cc(C(O)c2ncc(-c3ccccc3)[nH]2)c1 (configuration not stated)	none (no result: Calb FLC, 697 NFkB inh, Jurkat NFkB inh, Beta apoptosis)
CCOC(=O)c1c(C)[nH]c(C(=O)N/N=C/c2cc([N+](=O)[O-])ccc2O)c1C	none
